{"source": "PubChem BioAssay (NCATS)", "key": {"[1]": {"molecular_target": "ATPase family AAA domain-containing protein 5 (Homo sapiens) (UniProt Q96QE3)", "sequence (Q96QE3 whole entry, looked up, the tested form may be a part)": "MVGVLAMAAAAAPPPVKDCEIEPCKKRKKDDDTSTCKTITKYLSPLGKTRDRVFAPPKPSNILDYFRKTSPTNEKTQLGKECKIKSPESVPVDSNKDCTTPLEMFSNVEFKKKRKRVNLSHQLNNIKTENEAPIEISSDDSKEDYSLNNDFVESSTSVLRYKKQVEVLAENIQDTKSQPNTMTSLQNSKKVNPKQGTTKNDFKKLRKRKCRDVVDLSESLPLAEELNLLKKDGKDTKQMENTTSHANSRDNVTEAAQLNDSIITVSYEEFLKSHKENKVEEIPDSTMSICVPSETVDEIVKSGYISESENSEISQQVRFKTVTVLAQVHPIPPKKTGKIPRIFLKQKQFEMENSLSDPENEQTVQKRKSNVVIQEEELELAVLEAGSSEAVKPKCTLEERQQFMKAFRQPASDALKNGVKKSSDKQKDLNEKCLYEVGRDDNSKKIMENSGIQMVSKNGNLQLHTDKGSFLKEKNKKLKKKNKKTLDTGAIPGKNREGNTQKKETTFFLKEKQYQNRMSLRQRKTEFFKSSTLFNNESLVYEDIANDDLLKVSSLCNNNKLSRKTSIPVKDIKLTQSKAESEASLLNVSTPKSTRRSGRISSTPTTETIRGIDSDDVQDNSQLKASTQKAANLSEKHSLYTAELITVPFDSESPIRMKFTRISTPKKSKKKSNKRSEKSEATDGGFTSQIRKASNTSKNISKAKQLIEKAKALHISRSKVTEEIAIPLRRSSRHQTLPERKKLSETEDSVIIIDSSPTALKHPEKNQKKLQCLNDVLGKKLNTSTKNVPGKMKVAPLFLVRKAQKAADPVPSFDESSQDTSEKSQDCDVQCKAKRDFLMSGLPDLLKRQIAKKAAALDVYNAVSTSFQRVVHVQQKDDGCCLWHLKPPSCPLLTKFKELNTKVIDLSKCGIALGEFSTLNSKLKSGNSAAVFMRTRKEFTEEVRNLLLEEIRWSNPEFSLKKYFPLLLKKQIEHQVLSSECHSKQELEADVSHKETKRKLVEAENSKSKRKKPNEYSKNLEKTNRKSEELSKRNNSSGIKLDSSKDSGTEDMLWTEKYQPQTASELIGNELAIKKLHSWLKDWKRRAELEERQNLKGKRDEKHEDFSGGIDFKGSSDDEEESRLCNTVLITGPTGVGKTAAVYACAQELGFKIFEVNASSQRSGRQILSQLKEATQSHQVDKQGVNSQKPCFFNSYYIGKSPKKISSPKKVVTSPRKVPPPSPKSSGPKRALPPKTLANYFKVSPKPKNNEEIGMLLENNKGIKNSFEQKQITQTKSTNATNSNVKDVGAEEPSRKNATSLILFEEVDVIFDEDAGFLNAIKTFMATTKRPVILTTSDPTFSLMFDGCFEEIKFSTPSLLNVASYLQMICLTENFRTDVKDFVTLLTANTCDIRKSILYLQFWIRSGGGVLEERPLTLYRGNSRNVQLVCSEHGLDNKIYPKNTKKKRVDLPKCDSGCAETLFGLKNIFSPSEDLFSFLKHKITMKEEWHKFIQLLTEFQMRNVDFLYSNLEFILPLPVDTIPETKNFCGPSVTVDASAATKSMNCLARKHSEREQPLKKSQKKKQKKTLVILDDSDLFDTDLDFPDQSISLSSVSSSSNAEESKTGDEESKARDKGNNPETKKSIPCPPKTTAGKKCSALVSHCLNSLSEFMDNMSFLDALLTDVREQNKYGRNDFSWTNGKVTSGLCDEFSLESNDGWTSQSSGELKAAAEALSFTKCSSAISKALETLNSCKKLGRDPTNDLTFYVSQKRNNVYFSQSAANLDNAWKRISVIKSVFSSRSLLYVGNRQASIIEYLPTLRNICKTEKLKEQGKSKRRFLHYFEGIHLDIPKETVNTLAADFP", "assay": "Validation screen for small molecules that inhibit ELG1-dependent DNA repair in human embryonic kidney (HEK293T) cells expressing luciferase-tagged ELG1 (AID 493107); note: potency is the fitted concentration of half-maximal effect; nearly all actives have a fitted effect of over 70% in size", "details": "HEK293T ELG1-luciferase level, luminescence, 5-fluorouridine co-treatment, 16 h; series mostly up to 46.1 µM", "how_it_was_run": "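Luciferase read-out, ONE-Glo, 30 min at room temperature, follows 16 h co-exposure at 37 C of compound and the DNA-damaging agent 5-fluorouridine. Cells: HEK293T with ELG1-luciferase fusion, 2,000 per well, DMSO as vehicle.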"}, "[2]": {"molecular_target": "Arylsulfatase A (Homo sapiens) (UniProt P15289)", "sequence (P15289 whole entry, looked up)": "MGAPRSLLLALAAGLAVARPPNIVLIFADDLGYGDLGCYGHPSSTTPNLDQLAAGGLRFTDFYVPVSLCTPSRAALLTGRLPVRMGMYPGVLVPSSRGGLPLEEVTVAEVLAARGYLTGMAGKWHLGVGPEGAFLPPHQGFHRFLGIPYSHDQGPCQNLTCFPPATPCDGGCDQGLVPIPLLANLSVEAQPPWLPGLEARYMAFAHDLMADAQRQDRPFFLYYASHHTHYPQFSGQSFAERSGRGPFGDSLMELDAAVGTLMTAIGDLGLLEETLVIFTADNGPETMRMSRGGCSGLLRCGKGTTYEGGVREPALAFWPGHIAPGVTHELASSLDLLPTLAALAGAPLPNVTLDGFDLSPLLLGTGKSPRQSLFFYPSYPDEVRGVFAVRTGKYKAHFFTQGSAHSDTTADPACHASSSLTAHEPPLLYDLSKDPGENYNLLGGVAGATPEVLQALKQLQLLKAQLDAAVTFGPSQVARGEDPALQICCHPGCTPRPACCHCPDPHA", "assay": "qHTS screen for enhancers of Arylsulfatase A (ASA1): LOPAC Validation Assay (AID 720538)", "details": "ASA enzyme activity, LOPAC qHTS enhancer assay; series mostly up to 57.5 µM", "how_it_was_run": "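Enhancer assay in patient-derived MLD fibroblasts carrying ASA-I179S: 48 h compound exposure at 37 C, then 14 h room-temperature pNCS turnover (0.5 mM final) in lysis buffer. Read by fluorescence at 525/598 nm after NaOH stop.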"}, "[3]": {"molecular_target": "Phospholipid hydroperoxide glutathione peroxidase GPX4 (Homo sapiens) (UniProt P36969)", "sequence (P36969 whole entry, looked up)": "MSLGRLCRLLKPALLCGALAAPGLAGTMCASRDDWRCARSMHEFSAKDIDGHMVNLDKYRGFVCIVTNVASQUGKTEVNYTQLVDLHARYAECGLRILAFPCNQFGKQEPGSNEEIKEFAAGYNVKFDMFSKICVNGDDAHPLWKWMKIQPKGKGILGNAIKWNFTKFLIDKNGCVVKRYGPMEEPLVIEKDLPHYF", "assay": "Primary qHTS Assay for Inhibitors of Recombinant Selenoprotein Glutathione Peroxidase 4 (GPX4) (AID 1845192); note: nearly all actives have a fitted effect of over 65% in size", "details": "recombinant GPX4, GR-coupled NADPH fluorescence, 15 min; series mostly up to 50 µM", "how_it_was_run": "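NADPH consumption followed by fluorescence at 340/450 nm, t=0 and after 15 min at room temperature. Reaction started with cumene hydroperoxide (0.5 mM final) after 30 min compound–GPX4 preincubation; final 200 nM GPX4, 100 nM GR, 1 mM GSH, 0.5 mM NADPH.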"}}, "note": "Inconclusive results are not listed. A call without a number means that no potency is given here. The source made the active and inactive calls. Calls come from the whole dose curve; as a rule, active = well fitted curve in the direction sought with a large enough effect; inconclusive = small, poorly fitted or top-dose-only effect, or another doubt; inactive = no such curve, though single readings can be large; an effect the other way counts as inactive or inconclusive."}
{"smiles": "COc1cc(OC)c(/C=C2/C(=O)Nc3ccccc32)c(OC)c1", "values": [{"measurement": "Potency", "setting": "[1]", "value": "16.4 µM (active)"}, {"measurement": "outcome", "setting": "[2]", "value": "inactive"}]}
{"smiles": "CN1[C@@H]2CC(O)C[C@H]1[C@@H]1O[C@@H]12", "note": "(stereo partly drawn)", "values": [{"measurement": "Potency", "setting": "[3]", "value": "inactive"}]}
